# CYP2C9 inh: blocks human cytochrome P450 2C9; P11712; AID 777; 96,000 compounds, 20% hits; inhibition, % at 5 µM; CYP2C9 Supersomes, luciferin-H conversion, luminescence;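 active means blocking of liver enzyme CYP2C9 beyond about 50% at 5 µM, limit read from the data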
# CYP2C9 act: CYP2C9 (human) activation; activation factor at 5 µM; recombinant CYP2C9, luciferin-H conversion, luminescence; hits give high values; factor 1 = untreated enzyme, 0 = blocked; AID 1024; 96,000 compounds, 1.4% hits;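 active means activation factor of 2 or more for CYP2C9 at a 5 µM dose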;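 further: 0 = sulfaphenazole-blocked wells and 1 = vehicle-only wells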
# CD11b adhes enh: enhancers of human CD11b/CD18 binding to fibrinogen; P05107+P11215; K562 CD11b/CD18 adhesion to fibrinogen, ATPlite luminescence; activation, % at 10 µM; 93,000 compounds, 0.07% hits; AID 1499;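 active means 10 µM primary screen giving 50% or more activity, confirmed by 40% or more on retest at that dose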
# Target sequence (P05107 whole entry, looked up, other chains not shown): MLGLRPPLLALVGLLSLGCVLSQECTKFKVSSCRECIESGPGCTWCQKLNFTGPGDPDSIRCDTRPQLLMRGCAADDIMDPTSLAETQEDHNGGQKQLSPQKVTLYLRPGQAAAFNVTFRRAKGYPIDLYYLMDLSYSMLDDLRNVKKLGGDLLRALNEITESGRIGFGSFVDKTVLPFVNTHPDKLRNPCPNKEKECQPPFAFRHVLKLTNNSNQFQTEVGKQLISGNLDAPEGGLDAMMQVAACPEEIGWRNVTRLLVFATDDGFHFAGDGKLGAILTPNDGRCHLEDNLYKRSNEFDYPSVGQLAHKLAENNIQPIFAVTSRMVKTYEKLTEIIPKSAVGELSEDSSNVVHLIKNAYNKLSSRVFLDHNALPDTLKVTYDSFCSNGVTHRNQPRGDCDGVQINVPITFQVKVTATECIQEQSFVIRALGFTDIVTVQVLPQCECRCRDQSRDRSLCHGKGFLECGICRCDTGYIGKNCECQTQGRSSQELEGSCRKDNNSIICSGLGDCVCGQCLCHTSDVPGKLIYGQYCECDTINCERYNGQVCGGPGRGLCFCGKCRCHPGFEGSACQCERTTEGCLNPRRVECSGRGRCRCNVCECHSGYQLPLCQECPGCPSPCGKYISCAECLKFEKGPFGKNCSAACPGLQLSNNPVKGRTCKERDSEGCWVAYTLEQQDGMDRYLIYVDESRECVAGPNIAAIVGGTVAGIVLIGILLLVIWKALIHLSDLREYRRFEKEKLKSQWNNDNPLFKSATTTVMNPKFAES
# CYP2C19 activ: increases human CYP2C19 enzyme activity. P33261. recombinant CYP2C19, luciferin-H EGE luminescence; hits give high values; 0 = fully inhibited enzyme, 1 = untreated enzyme. activation factor at 5 µM. 96,000 tested, under 10 active. AID 1025;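 active means activation factor of at least 2 at 5 µM in the primary screen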;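 further: 0 = wells with 2.5 mM tranylcypromine and 1 = vehicle-only wells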
# CD11b adhes inh: CD11b/CD18-fibrinogen binding inhibition; P05107+P11215; K562 CD11b/CD18 adhesion to fibrinogen, ATPlite luminescence; Mn2+ added to activate the integrin; inhibition, % at 10 µM; 93,000 compounds, 0.54% hits;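 active means primary inhibition of 50% or more at 10 µM, then 40% or more on retest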
# CYP2C19 inhib: blocks human cytochrome P450 2C19 | CYP2C19 Supersomes, luciferin-H EGE luminescence, 30 min | 96,000 compounds, 21% hits | inhibition, % at 5 µM | AID 778;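 active means CYP2C19 inhibition above a set limit at 5 µM in the primary screen, cut at about 50% in these data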;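 further: plate controls were negative control wells for no effect and 2.5 mM tranylcypromine positive control for full effect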
# Starred values were filed as active, the others as inactive; nt = not tested or not shown. Only some compounds are listed: those with a hit (about 28% of all), similar ones and a draw of the others.
SMILES,CYP2C9 inh,CYP2C9 act,CD11b adhes enh,CYP2C19 activ,CD11b adhes inh,CYP2C19 inhib
CCOC(=O)N1CCN(S(=O)(=O)c2ccc(C)c(C)c2)CC1,-63,1.6,-2,0.6,-11,41
c1ccc2c3c([nH]c2c1)-c1[nH]ncc1CC3,67*,0.3,0,0.8,-8,24
COc1ccc(N(CC(=O)NC(C)C)S(=O)(=O)c2ccc(NC(C)=O)cc2)cc1,93*,0.1,-1,0.1,2,88*
CCn1c(COc2ccccc2OC)nnc1SCC#N,-75,1.8,-1,0.8,0,16
COc1cccc(N=C2SC(C(=O)Nc3ccccc3F)CC(=O)N2C)c1 (configuration not stated),62*,0.4,-5,0.6,-5,36
COc1ccc2c(c1)[nH]c1c(=O)n(CCN3CCCC3)cnc12,-6,1.1,-1,0.9,-12,6
CN(C)CCNC(=O)c1ccc(-c2nn(C)c(=O)c3ccccc23)cc1,5,0.9,-3,1.1,-34,-5
S=c1[nH]nc(-c2ccncc2)n1Cc1ccco1,61*,0.4,-2,0.7,-13,33
CC(C)NS(=O)(=O)c1ccc(CCC(=O)Nc2ccc3c(c2)OCO3)cc1,52*,0.5,-3,0.5,0,48
O=C(Nc1ccccc1)Nc1ccccc1C(=O)NCc1ccccc1,50*,0.5,-3,0.8,10,18
Cc1ccccc1-n1cnc2cc(NCc3cccs3)ccc21,27,0.7,nt,0.5,nt,54*
COc1ccc(-c2cc(N)n(S(=O)(=O)c3ccc(F)cc3)n2)cc1OC,95*,0,2,0.3,24,70*
O=C(Nc1ccc(S(=O)(=O)N2CCCc3ccccc32)cc1)C1CCCO1 (configuration not stated),65*,0.3,7,0.4,-12,60*
N#CC1=C(N)OC2=C(C(=O)CCC2)C1CCc1ccccc1 (configuration not stated),92*,0.1,0,0.1,-14,94*
COc1ccc(-c2cc(C(F)(F)F)nc(SCCC(=O)NCc3ccccc3)n2)cc1,-8,1.1,4,0.7,10,31
COCCNc1nnc(SCC(=O)c2ccc3c(c2)OCO3)s1,26,0.7,1,0.5,0,53*
O=C(O)Cn1nnn(-c2ccccc2)c1=S,-12,1.1,1,1.1,-8,-6
Cc1nc2c(C(=O)N3CCOCC3)cnn2c(C)c1Cc1cccc(Cl)c1,24,0.8,-7,0.7,-3,31
COc1ccc(NC(=S)NNC(=O)OC(C)(C)C)cc1OC,-1,1,-4,0.9,2,12
N#CC(c1ccccc1)N(CCCCl)C(=O)c1ccccc1 (configuration not stated),nt,nt,0,nt,12,nt
c1ccc(Nc2cc(-c3ccccc3)nc3ncnn23)cc1,20,0.8,-3,0.5,2,45
O=C1c2[nH]nc(-c3ccccc3O)c2C(c2cccc(Cl)c2)N1Cc1ccco1 (configuration not stated),95*,0,-5,0.1,64,87*
O=C(CSc1ccccn1)c1ccc(F)cc1,3,1,-2,0.6,-6,41
CN(C)c1ccc(-c2ccccc2)nn1,19,0.8,-2,0.4,-32,58*
O=S(=O)(N/N=C1\CC(c2ccccc2)Oc2ccccc21)c1ccccc1 (configuration not stated),41,0.6,nt,0.7,nt,27
SMILES,CYP2C9 inh,CYP2C9 act,CD11b adhes enh,CYP2C19 activ,CD11b adhes inh,CYP2C19 inhib
COc1ccc(-c2noc(CN3CCOCC3)n2)cc1OC,-5,1,-2,1,-8,-1
COc1ccc(NC(=O)c2ccc(C)cc2Cl)c([N+](=O)[O-])c1,-259,3.6*,1,0.7,0,35
Cc1occc1C(=O)NNC(=S)Nc1ccccc1,18,0.8,-2,0.6,-2,45
CCCCNC(=S)NNC(=O)c1ccoc1C,3,1,nt,0.6,nt,35
c1cn(-c2ncnc3sc4c(c23)CCCC4)cn1,9,0.9,-2,0.7,-14,28
O=C(CCCC1=NS(=O)(=O)c2ccccc2N1)N1CCN(c2ccccc2)CC1,24,0.8,-3,0.9,-7,9
Cc1cc(C)cc(OCC(=O)OCC(=O)c2c(N)n(C)c(=O)n(C)c2=O)c1,-1,1,-2,0.7,-5,30

# Source: PubChem BioAssay
